Source: PubChem BioAssay
Sampled rows, rich in hits. Any-hit rate of the full collection: about 1.8%.
TLR4-MyD88 BLA: inhibitors of human TLR4-MyD88 binding; HeLa CL3-4 TLR4/MyD88 BLA complementation, FRET ratio; AID 861; inhibition, % at 8.4 µM; actives 0.18% (n = 200,000); O00206+Q99836; in the data active = inhibition above about 25%;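 note: 0% = vehicle and 100% = reference inhibitor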
NOD2 RIPK2 PPI: NOD2-RIPK2 protein interaction inhibition | O43353 | CHO BLA complementation NOD2-RIPK2, CCF4 ratio | inhibition, % at 4.98 µM | actives 0.38% (n = 360,000); in the data active = inhibition above about 21%;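 note: 0% = vehicle only and 100% = reference blocker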
LANA-H2A inh: blocks KSHV LANA binding to histone H2A/H2B; Q9QR71; actives 0.6% (n = 320,000); AID 2629; inhibition, % (concentration not given with the values); cell-free LANA-H2A/H2B peptide, fluorescence polarization; in the data active = inhibition mostly above about 10%, no sharp cut-off; inactive = mostly below about 6.7%
HTR2A ag: agonists of mouse serotonin 5-HT2A receptor (HTR2A); CHO-K1 mHTR2A beta-arrestin complementation, luminescence; percent of 30 µM serotonin response; P35363; activation, % at 7.6 µM; actives 0.66% (n = 360,000); AID 624169;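 active = activation above a run cutoff, the mean activation of all tested compounds plus 3 SD, cut at about 14% in these data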;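 note: 0% = plate median of compound wells and 100% = 30 µM serotonin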
TLR9-MyD88 block: blocks human TLR9 binding to MyD88; Q9NR96+Q99836; CHO BLA complementation TLR9-MyD88, CCF4 FRET ratio; inhibition, % at 4.98 µM; actives 0.21% (n = 340,000); AID 504734;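 active = inhibition above the mean over all tested compounds plus 3 SD, cut at about 21% in these data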;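 note: 0% = DMSO only wells and 100% = clavulanate BLA inhibitor control wells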
Rtt109 Vps75: blocks Candida albicans Rtt109/Vps75 acetyltransferase activity; inhibition, % at 34.9 µM; purified Rtt109/Vps75, ThioGlo CoA-SH fluorescence, 4 h; actives 0.16% (n = 330,000);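 active = inhibition of at least 50% in every replicate; inconclusive = best replicate reaches 50% inhibition but some replicates fall short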
* = called active by the depositor; ? = inconclusive; . = no result given; + = active, no number; ! = not confirmed by another sample.

SMILES	TLR4-MyD88 BLA	NOD2 RIPK2 PPI	LANA-H2A inh	HTR2A ag	TLR9-MyD88 block	Rtt109 Vps75
CCN(C(=O)CN1CCCC(C)C1)c1c(N)n(Cc2ccccc2)c(=O)[nH]c1=O (stereo unspecified)	.	-5	13*	3	9	5
COc1ccccc1C(=O)NCCC(=O)NCC1COc2ccccc2O1 (stereo unspecified)	.	5	23*	1	-3	-4
CC(=O)Oc1ccccc1Cn1c(C)c(C(=O)N(C)Cc2ccc(F)cc2)sc1=O	.	-4	.	-1	.	.
CCOC(=O)C1CCCN(C(=O)c2[nH]c(C(F)(F)F)nc2-c2ccccc2)C1 (stereo unspecified)	.	18	.	-6	.	.
O=C(COC(=O)CCc1nc2ccccc2c(=O)[nH]1)Nc1ccccc1	.	5	24*	1	-5	-1
CN(CC(=O)Nc1cc(Cl)ccc1-n1cncn1)Cc1ccccc1N1CCOCC1	.	-10	.	-3	-2	.
COc1ccc(C2CC(=O)C(C=NCCO)=C(O)C2)cc1 (stereo unspecified)	.	2	-3	3	-1	54*
Cc1noc(NS(=O)(=O)c2ccc(N/C=C/C(=O)c3cccnc3)cc2)c1C	5	1	2	6	-7	73*
COc1ccc2nc(NC(=O)Cn3cnc4ccccc4c3=O)sc2c1	.	-5	177*	0	1	-4
CN1C(C(=O)Nc2ccccn2)=C(O)c2sccc2S1(=O)=O	-8	-4	39*!	2	-2	10
CC(=O)Nc1ccc(N(C(=O)c2ccco2)C(C(=O)NC2CCCCC2)c2ccccc2)cc1 (stereo unspecified)	.	2	10.0*	2	-5	1
OC[C@@H]1CN(Cc2cccc(C(F)(F)F)c2)C[C@H](n2cnc3c(NC4CC4)ncnc32)O1	.	11	.	-2	.	.
O=C(NCCCN1CCN(c2ccccc2F)CC1)C1CCN(S(=O)(=O)c2cccs2)CC1	3	-1	-4	15*	6	-5
O=C(CCCN1C(=O)c2cccnc2C1=O)N1CC(=O)N(CCc2ccccc2)C(=O)C1	-9	-7	25*	-4	12	-3
CC(C)(C)c1ccc(CC(=O)N2CCC2(C)C(=O)NS(=O)(=O)c2ccccc2)cc1 (stereo unspecified)	.	6	.	2	.	.
CCOC(=O)N1CCC(NC(=O)c2cc(C(=O)Nc3ccc(S(=O)(=O)N4CCOCC4)cc3)ccc2CO)CC1	-3	-10	17*	3	-14	-12
COCCN1C[C@@H](CO)O[C@@H](n2cnc3c(N4CCN(CCO)CC4)ncnc32)C1	.	2	.	-1	.	.
COc1ccc(CNC(=O)C2(C)Cc3c(-c4cccc(C(N)=O)c4)ccnc3O2)cc1OC (stereo unspecified)	.	-6	.	8	.	.
CC[n+]1c(/C=C/N(C)c2ccccc2)n(-c2ccccc2)c2ccc(-c3nc4ccccc4s3)cc21	.	31*	-9	20*	17	8
COc1ccc(C2CC(=O)C(C=NCCO)=C(O)C2)cc1OC (stereo unspecified)	2	-4	1	7	-10	8
CCCCNC(=O)C1(C)CCC(=O)N1CCCn1ccnc1 (stereo unspecified)	.	-6	.	-2	.	.
O=C1c2ccccc2C(=O)c2c(Nc3ccc(CCO)cc3)ccc(O)c21	.	-2	9	-5	1	-2
CN1CCN(C(=O)C[C@@H]2CC[C@@H]3[C@H](COC[C@@H](O)CN3Cc3cccc(Cl)c3)O2)CC1	.	-2	.	-7	.	.
COc1ccc(-c2ccc(C(=O)Nc3cccc(NS(C)(=O)=O)c3)c3occc23)c(C)c1	.	7	.	-1	.	.
COc1cccc(C2CC(c3ccccc3Cl)Nc3nc(N)nn32)c1 (stereo unspecified)	-5	-27	-2	5	-5	24
SMILES	TLR4-MyD88 BLA	NOD2 RIPK2 PPI	LANA-H2A inh	HTR2A ag	TLR9-MyD88 block	Rtt109 Vps75
COC(=O)CC#N	.	-6	+	-2	9	-9
O=c1oc(-c2ccccc2)cc2ccccc12	.	-12	.	-4	.	.
COc1ccc(CCN2CC(C(=O)N(C)Cc3ccccc3OC)CCC2=O)cc1 (stereo unspecified)	.	2	12*	-3	11	-1
COC(=O)C[C@H]1CC[C@@H](NC(=O)Nc2c(C)noc2C)[C@@H](CO)O1	.	-2	.	4	.	.
CC(C)(C)C(=O)Nc1ccc(F)cc1[N+](=O)[O-]	.	-7	12*	2	-10	-22
COc1cccc(C2CC(c3ccc(Cl)cc3Cl)Nc3nc(N)nn32)c1 (stereo unspecified)	4	13	10.0*	-2	2	1
Cc1cc(C)c(NC(=O)CSCc2nc3sc(C)c(C)c3c(=O)[nH]2)c(Cl)c1	.	0	55*	11	-3	-5
C[C@@H](c1ccccc1)N1C[C@H](COCc2ccccc2)Oc2cc(N3CC[C@@H](O)C3)ccc2S1(=O)=O	.	6	.	0	.	.
COC(=O)c1ccc2nc(-c3ccc(OC)c(OC)c3)c(Cc3ccc(OC)cc3C)n2c1	.	3	.	4	.	.
O=C1[C@H]2[C@@H](c3ccc(C(F)(F)F)cc3)N[C@]3(CCCN(Cc4ccc(C(F)(F)F)cc4)C3=O)[C@H]2C(=O)N1Cc1ccccc1	.	-6	.	-3	-19	.
O=C1c2c(O)ccc(O)c2C(=O)c2c(NCCNCCO)ccc(NCCNCCO)c21	.	6	77*	-3	3	4
O=C(O)c1ccc(COc2ccc3ccccc3c2/C=C2/NC(=O)N(c3ccccc3)C2=O)cc1	-5	-2	4	-3	5	20
COc1ccc(Cl)cc1C1=NOC2(CCC2)C(=O)N1Cc1ccc(NC(C)=O)cc1	.	-2	.	-5	.	.
CCOC(=O)N1CCC(NC(=O)c2cc(S(=O)(=O)N3CCOCC3)ccc2F)CC1	-2	-5	-6	0	-8	0
Cc1sc2nc(CSCC(=O)Nc3cc(F)ccc3F)[nH]c(=O)c2c1C	.	-12	-1	4	-10	-1
O=C(Nc1ccc(Cl)c(Cl)c1)Nc1cc(C(=O)NC2CC2)ccc1Cl	12	.	17*	.	.	.
CC(=O)[C@]1(O)Cc2c(O)c3c(c(O)c2[C@@H](O[C@H]2C[C@H](N)[C@H](O)[C@H](C)O2)C1)C(=O)c1ccccc1C3=O	.	.	49*	.	.	.
COc1cccc2c1C(=O)c1c(O)c3c(c(O)c1C2=O)CC(O)(C(=O)CO)CC3OC1CC(N(C)C)C(O)C(C)O1 (stereo unspecified)	.	20	.	-11	7	-7
